Results on four molecules are retold here after ChEMBL document CHEMBL1961873, “Compounds: GSK PKIS; Assays: Nanosyn kinase panel” (2012).

Test [1] has as its target Tyrosine-protein kinase SYK (Homo sapiens) (UniProt P43405). To be noted: at 1 µM.
Test [2] has as its target T1, Tyrosine-protein kinase Tec (Homo sapiens) (UniProt P42680).
T1 sequence (whole entry): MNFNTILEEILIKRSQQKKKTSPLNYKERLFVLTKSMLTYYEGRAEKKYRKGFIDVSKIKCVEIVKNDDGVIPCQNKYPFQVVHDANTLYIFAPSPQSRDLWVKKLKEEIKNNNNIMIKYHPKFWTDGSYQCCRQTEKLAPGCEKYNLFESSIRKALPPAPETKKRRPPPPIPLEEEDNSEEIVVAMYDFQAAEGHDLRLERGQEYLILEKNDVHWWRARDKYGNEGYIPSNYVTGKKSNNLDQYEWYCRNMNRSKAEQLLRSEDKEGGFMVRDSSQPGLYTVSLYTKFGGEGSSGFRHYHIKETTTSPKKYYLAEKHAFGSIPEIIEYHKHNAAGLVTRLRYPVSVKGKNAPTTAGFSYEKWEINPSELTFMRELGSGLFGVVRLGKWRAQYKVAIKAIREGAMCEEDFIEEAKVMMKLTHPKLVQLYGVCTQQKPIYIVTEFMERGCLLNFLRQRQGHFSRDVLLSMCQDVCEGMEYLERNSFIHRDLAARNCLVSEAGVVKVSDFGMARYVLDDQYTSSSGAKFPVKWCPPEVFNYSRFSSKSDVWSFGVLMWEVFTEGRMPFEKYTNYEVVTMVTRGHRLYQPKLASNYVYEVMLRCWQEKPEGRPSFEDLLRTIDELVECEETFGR
To be noted: at 0.1 µM.

In test [3] the target is T1, Tyrosine-protein kinase Tec (Homo sapiens). To be noted: at 1 µM.
In test [4] the target is Angiopoietin-1 receptor (Homo sapiens) (UniProt Q02763). To be noted: at 0.1 µM.
Angiopoietin-1 receptor (Homo sapiens), sequence (Q02763 whole entry): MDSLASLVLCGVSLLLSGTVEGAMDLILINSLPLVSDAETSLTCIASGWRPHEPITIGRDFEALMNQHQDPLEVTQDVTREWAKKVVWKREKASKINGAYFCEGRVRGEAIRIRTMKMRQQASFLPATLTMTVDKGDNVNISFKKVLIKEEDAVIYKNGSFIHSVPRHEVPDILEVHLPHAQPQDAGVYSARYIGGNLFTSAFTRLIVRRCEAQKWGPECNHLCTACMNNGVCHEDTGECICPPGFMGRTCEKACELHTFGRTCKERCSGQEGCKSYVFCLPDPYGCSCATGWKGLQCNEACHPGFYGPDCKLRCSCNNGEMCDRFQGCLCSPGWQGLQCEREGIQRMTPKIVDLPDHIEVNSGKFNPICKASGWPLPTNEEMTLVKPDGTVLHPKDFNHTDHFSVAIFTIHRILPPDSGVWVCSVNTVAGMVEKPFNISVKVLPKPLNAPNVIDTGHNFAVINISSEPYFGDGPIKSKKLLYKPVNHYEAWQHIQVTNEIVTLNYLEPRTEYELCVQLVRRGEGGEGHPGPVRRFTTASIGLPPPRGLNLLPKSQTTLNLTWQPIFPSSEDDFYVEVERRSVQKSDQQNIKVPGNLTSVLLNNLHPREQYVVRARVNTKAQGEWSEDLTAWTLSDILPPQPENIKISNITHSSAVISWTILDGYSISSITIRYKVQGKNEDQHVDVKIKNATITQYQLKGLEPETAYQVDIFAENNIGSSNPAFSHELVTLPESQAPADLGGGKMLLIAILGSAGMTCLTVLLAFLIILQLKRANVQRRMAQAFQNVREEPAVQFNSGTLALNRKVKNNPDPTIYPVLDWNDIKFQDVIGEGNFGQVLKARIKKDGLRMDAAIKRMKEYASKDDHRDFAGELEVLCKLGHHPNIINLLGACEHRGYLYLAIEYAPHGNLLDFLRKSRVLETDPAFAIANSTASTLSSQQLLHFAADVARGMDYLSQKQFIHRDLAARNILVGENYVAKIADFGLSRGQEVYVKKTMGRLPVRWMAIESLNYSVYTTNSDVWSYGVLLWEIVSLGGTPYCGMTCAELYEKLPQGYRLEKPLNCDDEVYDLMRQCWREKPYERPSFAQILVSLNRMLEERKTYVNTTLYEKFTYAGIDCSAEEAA
Test [5] shares this target. To be noted: at 1 µM.
Test [6] addresses T2, Non-receptor tyrosine-protein kinase TNK1 (Homo sapiens) (UniProt Q13470).
T2 sequence (whole entry): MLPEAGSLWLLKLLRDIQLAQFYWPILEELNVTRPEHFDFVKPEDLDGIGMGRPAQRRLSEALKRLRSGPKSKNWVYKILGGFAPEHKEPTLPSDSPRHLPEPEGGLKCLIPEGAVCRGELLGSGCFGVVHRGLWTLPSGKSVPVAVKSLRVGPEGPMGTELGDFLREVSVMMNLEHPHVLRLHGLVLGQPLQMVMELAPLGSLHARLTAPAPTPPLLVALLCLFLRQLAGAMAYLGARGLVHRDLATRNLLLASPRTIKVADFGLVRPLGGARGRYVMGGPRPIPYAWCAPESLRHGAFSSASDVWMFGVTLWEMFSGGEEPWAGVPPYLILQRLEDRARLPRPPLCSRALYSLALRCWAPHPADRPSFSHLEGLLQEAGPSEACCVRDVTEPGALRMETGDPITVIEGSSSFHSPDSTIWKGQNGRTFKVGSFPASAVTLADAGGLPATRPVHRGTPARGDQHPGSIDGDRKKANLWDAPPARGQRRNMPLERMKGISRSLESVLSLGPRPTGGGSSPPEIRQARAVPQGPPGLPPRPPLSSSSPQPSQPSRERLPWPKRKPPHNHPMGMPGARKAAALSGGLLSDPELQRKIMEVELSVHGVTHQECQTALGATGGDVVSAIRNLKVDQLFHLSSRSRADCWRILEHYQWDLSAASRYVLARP
To be noted: at 0.1 µM.

Test [7] concerns the target T2, Non-receptor tyrosine-protein kinase TNK1 (Homo sapiens). To be noted: at 1 µM.
Test [8] has as its target Activated CDC42 kinase 1 (Homo sapiens) (UniProt Q07912). To be noted: at 0.1 µM.
Test [9] shares this target. To be noted: at 1 µM.
Test [10] addresses High affinity nerve growth factor receptor (Homo sapiens) (UniProt P04629). To be noted: at 0.1 µM.
Test [11] shares this target. To be noted: at 1 µM.
In test [12] the target is BDNF/NT-3 growth factors receptor (Homo sapiens) (UniProt Q16620). To be noted: at 0.1 µM.
BDNF/NT-3 growth factors receptor (Homo sapiens), sequence (Q16620 32-822 limits assumed): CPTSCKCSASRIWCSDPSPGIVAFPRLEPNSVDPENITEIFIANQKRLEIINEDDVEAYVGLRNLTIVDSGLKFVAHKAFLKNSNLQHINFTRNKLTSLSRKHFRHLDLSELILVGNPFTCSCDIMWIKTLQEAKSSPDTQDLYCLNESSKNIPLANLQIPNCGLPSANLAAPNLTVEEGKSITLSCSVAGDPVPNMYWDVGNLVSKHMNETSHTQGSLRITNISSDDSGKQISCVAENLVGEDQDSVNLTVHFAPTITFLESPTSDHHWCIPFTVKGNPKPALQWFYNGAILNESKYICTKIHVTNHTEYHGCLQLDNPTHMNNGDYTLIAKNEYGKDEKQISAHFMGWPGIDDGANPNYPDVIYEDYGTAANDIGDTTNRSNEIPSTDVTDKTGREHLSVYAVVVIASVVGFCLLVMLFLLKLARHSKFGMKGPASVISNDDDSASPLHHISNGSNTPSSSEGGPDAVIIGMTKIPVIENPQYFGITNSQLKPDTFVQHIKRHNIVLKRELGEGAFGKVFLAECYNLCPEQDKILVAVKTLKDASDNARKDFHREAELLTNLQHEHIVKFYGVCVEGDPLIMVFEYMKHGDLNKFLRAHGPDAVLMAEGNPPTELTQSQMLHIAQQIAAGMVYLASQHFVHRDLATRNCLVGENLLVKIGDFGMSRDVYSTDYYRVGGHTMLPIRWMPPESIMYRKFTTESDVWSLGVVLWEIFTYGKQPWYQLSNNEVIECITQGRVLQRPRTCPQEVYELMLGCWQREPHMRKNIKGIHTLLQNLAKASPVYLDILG
Test [13] shares this target. To be noted: at 1 µM.
Test [14] has as its target NT-3 growth factor receptor (Homo sapiens) (UniProt Q16288). To be noted: at 0.1 µM.
The target is the same in test [15]. To be noted: at 1 µM.
For test [16], the target named is T3, Tyrosine-protein kinase TXK (Homo sapiens) (UniProt P42681).
T3 sequence (whole entry): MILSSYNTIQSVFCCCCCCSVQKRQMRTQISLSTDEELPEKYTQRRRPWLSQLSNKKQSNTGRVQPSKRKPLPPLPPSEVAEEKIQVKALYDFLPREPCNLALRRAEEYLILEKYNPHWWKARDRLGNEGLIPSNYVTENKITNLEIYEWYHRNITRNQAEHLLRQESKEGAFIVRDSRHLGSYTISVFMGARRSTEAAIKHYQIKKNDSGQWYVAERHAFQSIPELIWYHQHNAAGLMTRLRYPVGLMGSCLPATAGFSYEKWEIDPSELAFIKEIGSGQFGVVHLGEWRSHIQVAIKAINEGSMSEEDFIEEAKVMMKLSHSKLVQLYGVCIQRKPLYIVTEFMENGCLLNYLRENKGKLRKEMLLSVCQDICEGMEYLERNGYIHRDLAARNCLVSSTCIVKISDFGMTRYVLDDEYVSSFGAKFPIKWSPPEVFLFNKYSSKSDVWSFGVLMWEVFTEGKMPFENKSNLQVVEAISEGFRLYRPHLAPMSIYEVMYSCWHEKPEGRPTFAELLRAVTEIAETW
To be noted: at 0.1 µM.

The target in test [17] is T3, Tyrosine-protein kinase TXK (Homo sapiens). To be noted: at 1 µM.
For test [18], the target named is Non-receptor tyrosine-protein kinase TYK2 (Homo sapiens) (UniProt P29597). To be noted: at 0.1 µM.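 Also: each value is a mean of the inhibition readings.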
Non-receptor tyrosine-protein kinase TYK2 (Homo sapiens), sequence (P29597 whole entry): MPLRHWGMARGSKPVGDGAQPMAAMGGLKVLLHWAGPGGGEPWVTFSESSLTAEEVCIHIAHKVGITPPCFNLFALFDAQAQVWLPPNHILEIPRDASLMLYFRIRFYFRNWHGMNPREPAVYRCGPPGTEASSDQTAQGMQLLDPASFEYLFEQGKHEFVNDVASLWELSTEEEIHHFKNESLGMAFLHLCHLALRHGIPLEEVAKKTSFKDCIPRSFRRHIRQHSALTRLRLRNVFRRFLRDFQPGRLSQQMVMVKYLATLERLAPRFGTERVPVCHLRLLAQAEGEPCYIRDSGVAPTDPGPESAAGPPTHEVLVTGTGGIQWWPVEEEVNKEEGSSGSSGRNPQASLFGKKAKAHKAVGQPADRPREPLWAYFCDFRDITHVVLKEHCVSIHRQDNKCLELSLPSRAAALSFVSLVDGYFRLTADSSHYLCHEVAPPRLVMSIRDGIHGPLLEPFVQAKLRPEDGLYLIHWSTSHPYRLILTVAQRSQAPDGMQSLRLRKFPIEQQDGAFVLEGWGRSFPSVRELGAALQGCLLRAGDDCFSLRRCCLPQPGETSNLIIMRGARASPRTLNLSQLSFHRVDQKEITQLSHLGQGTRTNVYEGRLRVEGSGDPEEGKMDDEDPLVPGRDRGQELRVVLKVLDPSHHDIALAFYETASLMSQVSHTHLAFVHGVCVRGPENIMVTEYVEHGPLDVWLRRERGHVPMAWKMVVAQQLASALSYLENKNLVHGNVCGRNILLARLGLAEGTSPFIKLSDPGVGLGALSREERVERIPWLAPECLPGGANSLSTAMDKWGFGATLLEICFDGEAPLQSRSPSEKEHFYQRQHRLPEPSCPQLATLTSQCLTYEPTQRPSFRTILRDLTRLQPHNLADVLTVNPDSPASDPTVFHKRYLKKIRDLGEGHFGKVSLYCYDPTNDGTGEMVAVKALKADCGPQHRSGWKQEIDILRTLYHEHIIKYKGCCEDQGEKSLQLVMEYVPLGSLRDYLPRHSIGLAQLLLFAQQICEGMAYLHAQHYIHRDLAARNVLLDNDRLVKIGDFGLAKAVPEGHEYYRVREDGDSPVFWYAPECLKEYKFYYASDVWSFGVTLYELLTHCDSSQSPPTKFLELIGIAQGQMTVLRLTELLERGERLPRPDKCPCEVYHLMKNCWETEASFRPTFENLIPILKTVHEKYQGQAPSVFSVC
Test [19] deals with T4, Dual specificity protein kinase TTK (Homo sapiens) (UniProt P33981).
T4 sequence (whole entry): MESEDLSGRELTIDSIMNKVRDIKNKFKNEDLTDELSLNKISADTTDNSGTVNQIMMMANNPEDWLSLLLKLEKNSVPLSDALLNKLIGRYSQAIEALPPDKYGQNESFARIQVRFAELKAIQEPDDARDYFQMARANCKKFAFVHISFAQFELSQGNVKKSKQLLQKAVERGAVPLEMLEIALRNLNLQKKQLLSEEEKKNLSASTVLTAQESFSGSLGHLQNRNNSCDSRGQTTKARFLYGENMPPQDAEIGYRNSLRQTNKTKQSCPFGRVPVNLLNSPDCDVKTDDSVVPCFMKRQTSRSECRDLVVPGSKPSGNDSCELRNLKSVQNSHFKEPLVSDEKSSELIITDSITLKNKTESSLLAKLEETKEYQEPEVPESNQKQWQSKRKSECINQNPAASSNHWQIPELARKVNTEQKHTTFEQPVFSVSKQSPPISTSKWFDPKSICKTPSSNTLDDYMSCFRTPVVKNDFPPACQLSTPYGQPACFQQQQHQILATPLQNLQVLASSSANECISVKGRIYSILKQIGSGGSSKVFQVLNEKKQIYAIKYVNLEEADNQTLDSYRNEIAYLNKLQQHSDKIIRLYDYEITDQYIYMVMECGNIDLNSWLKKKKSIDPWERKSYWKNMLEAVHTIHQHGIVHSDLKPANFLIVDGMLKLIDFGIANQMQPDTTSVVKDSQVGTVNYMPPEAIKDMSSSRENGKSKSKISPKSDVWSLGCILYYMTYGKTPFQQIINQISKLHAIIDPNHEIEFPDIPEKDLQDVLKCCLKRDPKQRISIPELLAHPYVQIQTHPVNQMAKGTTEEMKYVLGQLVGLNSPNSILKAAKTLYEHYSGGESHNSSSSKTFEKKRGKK
To be noted: at 1 µM.

For test [20], the target named is T5, Aurora kinase A (Homo sapiens) (UniProt O14965).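 Also: each reported value is a mean percent inhibition of Aurora-A.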
T5 sequence (whole entry): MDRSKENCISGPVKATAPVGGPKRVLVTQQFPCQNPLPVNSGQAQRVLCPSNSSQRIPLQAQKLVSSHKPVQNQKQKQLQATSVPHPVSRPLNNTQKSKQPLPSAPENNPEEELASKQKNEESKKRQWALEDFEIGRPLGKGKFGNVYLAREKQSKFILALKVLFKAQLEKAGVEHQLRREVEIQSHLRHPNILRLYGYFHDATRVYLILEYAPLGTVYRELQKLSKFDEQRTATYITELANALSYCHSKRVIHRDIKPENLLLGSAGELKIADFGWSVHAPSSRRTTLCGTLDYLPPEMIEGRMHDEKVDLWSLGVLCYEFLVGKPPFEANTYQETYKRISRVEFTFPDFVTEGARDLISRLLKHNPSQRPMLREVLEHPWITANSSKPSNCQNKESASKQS
To be noted: at 0.1 µM.

Activated CDC42 kinase 1 (Homo sapiens), sequence (Q07912 whole entry, looked up): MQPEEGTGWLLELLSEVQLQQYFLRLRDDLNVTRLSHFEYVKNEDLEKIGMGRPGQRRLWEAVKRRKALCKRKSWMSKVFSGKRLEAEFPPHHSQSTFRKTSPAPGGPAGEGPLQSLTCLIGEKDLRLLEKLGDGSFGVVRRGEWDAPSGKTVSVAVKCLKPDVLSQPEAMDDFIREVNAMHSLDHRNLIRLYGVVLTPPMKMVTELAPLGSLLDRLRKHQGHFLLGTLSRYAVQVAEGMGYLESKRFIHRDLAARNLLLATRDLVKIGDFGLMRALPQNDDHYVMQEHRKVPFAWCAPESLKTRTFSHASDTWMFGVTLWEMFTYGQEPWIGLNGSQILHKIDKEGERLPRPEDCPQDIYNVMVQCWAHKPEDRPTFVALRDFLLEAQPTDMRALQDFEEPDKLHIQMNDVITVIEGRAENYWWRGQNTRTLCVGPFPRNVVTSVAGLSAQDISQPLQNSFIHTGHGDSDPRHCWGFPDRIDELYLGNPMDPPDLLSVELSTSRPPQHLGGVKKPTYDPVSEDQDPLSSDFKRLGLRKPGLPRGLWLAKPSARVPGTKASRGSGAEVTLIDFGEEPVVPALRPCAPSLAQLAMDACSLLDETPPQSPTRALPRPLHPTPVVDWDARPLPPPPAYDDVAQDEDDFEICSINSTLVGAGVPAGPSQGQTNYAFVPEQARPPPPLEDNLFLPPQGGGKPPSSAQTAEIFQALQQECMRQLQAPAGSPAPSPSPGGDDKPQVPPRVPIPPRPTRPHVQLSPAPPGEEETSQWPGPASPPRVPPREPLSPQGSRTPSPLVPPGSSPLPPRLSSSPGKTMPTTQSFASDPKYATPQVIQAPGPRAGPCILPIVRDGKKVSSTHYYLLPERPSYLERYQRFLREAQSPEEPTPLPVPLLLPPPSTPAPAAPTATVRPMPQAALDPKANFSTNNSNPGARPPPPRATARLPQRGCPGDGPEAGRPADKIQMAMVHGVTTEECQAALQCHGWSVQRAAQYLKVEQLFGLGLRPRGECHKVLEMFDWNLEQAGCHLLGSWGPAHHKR
NT-3 growth factor receptor (Homo sapiens), sequence (Q16288 32-839 limits assumed): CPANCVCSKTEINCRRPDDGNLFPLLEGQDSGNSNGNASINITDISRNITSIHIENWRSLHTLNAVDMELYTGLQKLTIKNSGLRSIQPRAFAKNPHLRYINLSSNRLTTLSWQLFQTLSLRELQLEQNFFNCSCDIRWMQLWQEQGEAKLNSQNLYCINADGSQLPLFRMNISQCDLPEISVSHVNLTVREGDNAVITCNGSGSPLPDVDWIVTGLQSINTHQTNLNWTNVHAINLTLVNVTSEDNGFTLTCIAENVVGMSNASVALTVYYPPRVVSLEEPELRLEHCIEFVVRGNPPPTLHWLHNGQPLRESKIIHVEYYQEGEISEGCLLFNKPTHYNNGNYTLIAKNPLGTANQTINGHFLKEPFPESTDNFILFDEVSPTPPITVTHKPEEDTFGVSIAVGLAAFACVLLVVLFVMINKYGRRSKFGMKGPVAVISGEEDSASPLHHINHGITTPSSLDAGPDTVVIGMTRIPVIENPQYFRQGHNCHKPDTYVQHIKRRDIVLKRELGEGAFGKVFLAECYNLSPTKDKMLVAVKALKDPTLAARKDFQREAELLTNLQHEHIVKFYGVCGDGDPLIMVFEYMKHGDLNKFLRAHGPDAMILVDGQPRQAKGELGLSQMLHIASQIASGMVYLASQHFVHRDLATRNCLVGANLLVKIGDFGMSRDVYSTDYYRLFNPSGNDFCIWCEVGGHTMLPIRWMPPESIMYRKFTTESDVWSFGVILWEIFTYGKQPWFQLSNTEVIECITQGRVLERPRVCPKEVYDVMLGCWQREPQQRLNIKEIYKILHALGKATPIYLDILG

The inhibition is the relative decrease from the control value, in per cent. For the molecule `Cc1cc(Cl)cc2c1NC(=O)C2=NNc1ccc(S(N)(=O)=O)cc1`, the inhibition in test [1] is 0.95%; in test [2], 2.23%; in [3] it was 1.43%; in test [4], 2.08%; in test [5], 2.32%; in test [6], -0.6%. In addition, the inhibition in [7] is 7.55%; in [8], 0.54%; in test [9], 1.92%; in test [10], -1.82%; in [11] it was 2.26%; in [12] it was 1.15%. In addition, the inhibition in [13] is 4.46%; in test [14] it was 1.2%; in test [15] it was 3.59%; in [16] it was 2.77%; in [17], 3.71%; in test [18], -5.56%. The inhibition in [19] was 9.15%; in [20] it was 1.75%.
For the molecule `NS(=O)(=O)c1ccc(N/N=C2\C(=O)Nc3ccc(Cl)cc32)cc1`, the inhibition in [1] was -3.16%; in test [2] it was 4.2%; in [3] it was 6.14%; in test [4], 0.79%; in test [5], 3.42%; in test [6] it was 3.04%. The inhibition in test [7] is 20.5%; in [8] it was 0.4%; in test [9] it was 3.7%; in test [10] it was 3.01%; in test [11], 17.9%; in test [12] it was 5.72%. Also, the inhibition is 34.7% in test [13]; 9.02% in [14]; 42.3% in test [15]; 3.22% in test [16]; 4.96% in [17]; -4.4% in test [18]. Moreover, the inhibition in [19] was 45.1%; in test [20] it was 3.86%.
`COc1cccc(-n2ncc3c(N/N=C/c4ccc(S(C)(=O)=O)cc4)ncnc32)c1`: the inhibition in test [1] was -1.66%; in test [2] it was -0.19%; in test [3], 10.4%; in test [4] it was 7.64%; in test [5], 31.4%; in test [6] it was 10.4%. For the same molecule, the inhibition turned out to be 20% in test [7]; 1.34% in test [8]; 1.96% in test [9]; 4.94% in [10]; 5.3% in [11]; 6.69% in [12]. Besides, the inhibition in test [13] was 19.3%; in [14], 6.62%; in [15], 22.3%; in test [16] it was 0.02%; in [17], 12.4%; in test [18], -0.06%. The inhibition in test [20] stood at 6.42%.
For the molecule `COc1cccc(-n2ncc3c(N/N=C/c4ccc(C)cc4)ncnc32)c1`, the inhibition in test [1] amounted to 0.76%; in [2], 6.46%; in test [3], 5.78%; in [4], 4.38%; in [5] it was 5.1%; in test [6] it was 4.86%. The inhibition in test [7] is 9.73%; in test [8] it was 0.47%; in test [9], 5.39%; in test [10], 9.62%; in test [11], 5.28%; in test [12], 3.97%. Besides, the inhibition in [13] is 5.08%; in test [14], 3.96%; in [15], 2.64%; in [16] it was 7.7%; in test [17], 7.5%; in test [18], -1.37%. The inhibition in [19] stood at 19.1%; in test [20], 3.98%.
